Results as given in PubChem BioAssay AID1159580 (chemical genetic matrix, 2015).
“And” between values parts separate entries of the source, which are not always exact repeats. Identical values can stand only once. The whole screen tested about 5,500 compounds, of which about 2,000 (36%) were called active. About 18% were inconclusive and are not listed. Cut-off read from the data, not from the text of the source: active = normalized growth mostly below about 0.91 (no sharp cut-off); inconclusive = no clear call, values can overlap the other calls; inactive = mostly above about 0.92. Some of the results follow.

Experiment: chemical genetic growth profiling, strain panel (AID 1159580);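 note: tested at 20 µM; growth read once vehicle control cultures reached saturation at 30 °C; 1 = growth at the plate median or of vehicle wells; lower values mean less growth of the strain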
Conditions: S. cerevisiae deletion strains, growth OD

Measured: normalized growth

CC(C)c1cc2c(c(O)c1O)[C@@]1(C(=O)O)CCCC(C)(C)C1CC2 (stereo partly drawn)
inactive: locus YAL021C, strain ccr4, stronger effect = lower value 0.988 | locus YBL061C, strain skt5, stronger effect = lower value 0.953 | locus YBR021W, strain FUR4, stronger effect = lower value 1.01 | locus YBR023C, strain chs3, stronger effect = lower value 0.956 | locus YBR171W, strain sec66, stronger effect = lower value 0.975 | locus YBR229C, strain ROT2, stronger effect = lower value 1.01 | locus YBR231C, strain swc5, stronger effect = lower value 0.969 | locus YBR279W, strain paf1, stronger effect = lower value 0.948 | locus YCL029C, strain bik1, stronger effect = lower value 1.01 | locus YCL061C, strain MRC1, stronger effect = lower value 0.954 | locus YCL069W, strain vba3, stronger effect = lower value 0.998 | locus YCR088W, strain abp1, stronger effect = lower value 0.991 | locus YDL005C, strain med2, stronger effect = lower value 1 | locus YDL035C, strain GPR1, stronger effect = lower value 0.943 | locus YDL040C, strain nat1, stronger effect = lower value 0.99 | locus YDL074C, strain BRE1, stronger effect = lower value 0.946 | locus YDL101C, strain DUN1, stronger effect = lower value 1.01 | locus YDL134C, strain PPH21, stronger effect = lower value 0.993 | locus YDL185W, strain tfp1, stronger effect = lower value 0.998 | locus YDR001C, strain nth1, stronger effect = lower value 0.997 | locus YDR069C, strain doa4, stronger effect = lower value 0.923 | locus YDR101C, strain arx1, stronger effect = lower value 1.02 | locus YDR137W, strain rgp1, stronger effect = lower value 0.876 | locus YDR150W, strain NUM1, stronger effect = lower value 0.929 | locus YDR159W, strain sac3, stronger effect = lower value 0.902 | locus YDR162C, strain NBP2, stronger effect = lower value 0.851 | locus YDR195W, strain ref2 0.979 | locus YDR297W, strain sur2, stronger effect = lower value 0.982 | locus YDR318W, strain mcm21, stronger effect = lower value 0.959 | locus YDR334W, strain swr1, stronger effect = lower value 1 | locus YDR335W, strain msn5, stronger effect = lower value 0.988 | locus YDR388W, stronger effect = lower value 1 | locus YDR502C, strain sam2, stronger effect = lower value 0.972 | locus YEL003W, strain gim4, stronger effect = lower value 0.94 | locus YEL037C, strain rad23, stronger effect = lower value 0.992 | locus YEL061C, strain CIN8 (second series), stronger effect = lower value 0.993 | locus YEL061C, strain CIN8, stronger effect = lower value 0.968 | locus YER015W, strain faa2, stronger effect = lower value 0.987 | locus YER016W, strain bim1, stronger effect = lower value 0.971 | locus YER110C, stronger effect = lower value 1.03 | locus YER111C, strain swi4, stronger effect = lower value 0.975 | locus YER155C, strain BEM2, stronger effect = lower value 1.04 | locus YER167W, strain BCK2, stronger effect = lower value 0.981 | locus YFR010W, strain ubp6, stronger effect = lower value 0.944 | locus YGL078C, strain dbp3, stronger effect = lower value 0.957 | locus YGL086W, strain mad1, stronger effect = lower value 0.94 | locus YGL167C, strain pmr1, stronger effect = lower value 0.978 | locus YGL227W, strain vid30, stronger effect = lower value 1 | locus YGL240W, strain doc1, stronger effect = lower value 0.938 | locus YGL248W, strain PDE1, stronger effect = lower value 0.962 | locus YGL253W, strain hxk2, stronger effect = lower value 0.976 | locus YGR078C, strain PAC10, stronger effect = lower value 0.873 | locus YGR135W, strain pre9, stronger effect = lower value 0.969 | locus YGR252W, strain gcn5, stronger effect = lower value 0.903 | locus YHR027C, strain rpn1, stronger effect = lower value 0.956 | locus YHR079C, strain IRE1 (second series), stronger effect = lower value 1 | locus YHR094C, strain hxt1, stronger effect = lower value 1.01 | locus YHR129C, strain ARP1, stronger effect = lower value 0.921 | locus YHR142W, strain chs7, stronger effect = lower value 0.969 | locus YHR200W, strain rpn10, stronger effect = lower value 0.984 | locus YIL066C, strain RNR3, stronger effect = lower value 0.937 | locus YIL073C, strain SPO22, stronger effect = lower value 0.936 | locus YIL125W, strain kgd1, stronger effect = lower value 0.958 | locus YIR030C, strain dcg1, stronger effect = lower value 1.01 | locus YJL092W, strain hpr5, stronger effect = lower value 0.98 | locus YJL115W, strain asf1, stronger effect = lower value 1.01 | locus YJL129C, strain trk1, stronger effect = lower value 1.04 | locus YJL134W, strain LCB3, stronger effect = lower value 1.02 | locus YJL154C, strain vps35, stronger effect = lower value 1 | locus YJL168C, strain set2, stronger effect = lower value 1.01 | locus YJL187C, strain SWE1 (second series), stronger effect = lower value 0.973
0.962 (inactive) and 0.657 (active): locus YJL095W, strain BCK1, stronger effect = lower value
active: locus YAL026C, strain drs2, stronger effect = lower value 0.835 | locus YAL030W, strain snc1, stronger effect = lower value 0.917 | locus YBR009C, strain hhf1, stronger effect = lower value 0.775 | locus YCL011C, strain gbp2, stronger effect = lower value 0.908 | locus YCL016C, strain dcc1, stronger effect = lower value 0.886 | locus YDL192W, strain arf1, stronger effect = lower value 0.874 | locus YDR392W, strain spt3, stronger effect = lower value 0.24 | locus YER155C, strain BEM2 (second series), stronger effect = lower value 0.697 | locus YGL173C, strain kem1, stronger effect = lower value 0.885 | locus YGR229C, strain SMI1, stronger effect = lower value 0.207 | locus YHR013C, strain ard1, stronger effect = lower value 0.705 | locus YHR030C, strain SLT2, stronger effect = lower value 0.903 and 0.663 | locus YHR079C, strain IRE1, stronger effect = lower value 0.341 | locus YJL095W, strain BCK1 (second series), stronger effect = lower value 0.86 | locus YJL164C, strain tpk1, stronger effect = lower value 0.908 | locus YJL166W, strain qcr8, stronger effect = lower value 0.462
